22 compounds from PubChem BioAssay (EPA / NIEHS) can be followed below.

Results filed as inconclusive are left out. Active and inactive are the calls of the source. The calls were made as follows: active = hit-call score of the fitted dose curve at least 0.9, where 1 is the maximum; inconclusive = response in the unintended direction; inactive = score below 0.9.

This assay deals with Ratio of Nucleoli Translocation and Cytoplasm, AR (gene 367) (UniProt P10275). The experiment in a line: UPITT_HCI_U2OS_AR_TIF2_Nucleoli_Cytoplasm_Ratio_Agonist: University of Pittsburgh U2OS Androgen Receptor-Transcriptional Intermediary Factor 2 (AR-TIF2) Agonism High Content Imaging Assay for Ratio of Nucleoli Translocation and Cytoplasm (AID 2284000).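 Also: hits raise the red nucleolar to cytoplasm ratio above vehicle.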 The source says: UPITT_AR_TIF2_PPIB is a cell-based, high-content imaging assay that uses U2OS, a human osteosarcoma cell line, expressing a human androgen receptor fused to red fluorescent protein and the coactivator TIF2 fused to green fluorescent protein. UPITT_HCI_U2OS_AR_TIF2_Nucleoli_Cytoplasm_Ratio_Agonist is one of four assay components measured from the UPITT_AR_TIF2_PPIB assay. It is designed to make measurements of the ratio of red fluorescence localized in the nucleolar region of the cell nucleus to red fluorescence localized in the cytoplasm as detected with high-content fluorescent imaging.Data from the assay component UPITT_HCI_U2OS_AR_TIF2_Nucleoli_Cytoplasm_Ratio_Agonist was analyzed into 1 assay endpoint. This assay endpoint, UPITT_HCI_U2OS_AR_TIF2_Nucleoli_Cytoplasm_Ratio_Agonist, was analyzed in the positive analysis fitting direction relative to DMSO as the baseline of activity. Using a type of binding reporter, measures of receptor for gain-of-signal activity can be used to understand the binding at the pathway-level as it relates to the gene AR.
Chain of Ratio of Nucleoli Translocation and Cytoplasm, AR (gene 367) (P10275 whole entry, looked up, the tested form may be a part): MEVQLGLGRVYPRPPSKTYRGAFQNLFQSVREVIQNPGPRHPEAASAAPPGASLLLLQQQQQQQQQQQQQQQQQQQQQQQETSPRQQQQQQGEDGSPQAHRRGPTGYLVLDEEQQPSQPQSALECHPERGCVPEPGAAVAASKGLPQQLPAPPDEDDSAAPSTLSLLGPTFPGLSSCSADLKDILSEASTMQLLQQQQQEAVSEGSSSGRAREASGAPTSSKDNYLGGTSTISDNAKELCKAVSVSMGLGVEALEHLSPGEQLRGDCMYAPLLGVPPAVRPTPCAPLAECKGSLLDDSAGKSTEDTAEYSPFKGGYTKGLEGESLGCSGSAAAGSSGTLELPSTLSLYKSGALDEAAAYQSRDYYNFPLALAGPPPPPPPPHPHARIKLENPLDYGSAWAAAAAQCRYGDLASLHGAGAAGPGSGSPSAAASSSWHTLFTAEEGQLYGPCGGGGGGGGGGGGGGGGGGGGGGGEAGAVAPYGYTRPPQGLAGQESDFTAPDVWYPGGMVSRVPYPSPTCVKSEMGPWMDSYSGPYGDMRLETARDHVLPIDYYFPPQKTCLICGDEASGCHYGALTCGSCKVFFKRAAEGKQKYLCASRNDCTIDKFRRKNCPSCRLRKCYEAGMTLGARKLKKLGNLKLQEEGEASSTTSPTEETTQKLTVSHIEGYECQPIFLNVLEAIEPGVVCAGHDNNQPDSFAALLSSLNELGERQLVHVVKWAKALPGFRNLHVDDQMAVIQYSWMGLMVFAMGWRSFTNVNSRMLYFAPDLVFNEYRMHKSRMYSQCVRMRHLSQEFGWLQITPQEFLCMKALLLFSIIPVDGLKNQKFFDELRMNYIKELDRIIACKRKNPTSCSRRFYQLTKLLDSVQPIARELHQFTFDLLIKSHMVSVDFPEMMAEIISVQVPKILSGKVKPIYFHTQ
Daughter plates containing 2 uL of 10 mM compounds in DMSO were prepared and replicated from the 384-well Library of Pharmacologically Active Compounds (LOPAC) master plates using the Bravo outfitted with a 384-well transfer head. Aluminum adhesive plate seals were applied with an Abgene Seal-IT 100 (Rochester, NY) plate sealer, and the plates were stored at -20 C in a Matrical MatriMinistore (Spokane, WA) automated compound storage and retrieval system. For screening, LOPAC daughter plates were withdrawn from -20C storage, thawed to ambient temperature, centrifuged 1-2 min at 50 g, and the plate seals were removed before the transfer of 98 uL of serum-free tissue culture medium (SFM) into wells using the BioTek Microflo liquid handler (BioTek, Winooski, VT) to generate a 200 uM intermediate stock concentration of library compounds (2.0% DMSO). The diluted compounds were mixed by repeated aspiration and dispensation using a 384-well P30 dispensing head on the Evolution P3 (EP3) liquid handling platform (PerkinElmer, Waltham, MA) and then 5 uL of diluted compounds was transferred to the wells of assay plates. In the LOPAC screen, compounds were individually tested at a final concentration of 20 uM (0.2% DMSO). After the diluted compounds had been transferred from the daughter plates to the primary HCS assay plates, aluminum adhesive plate seals were applied and the diluted daughter plates were stored frozen at -20C. To confirm active compounds identified in the primary screen, we withdrew the LOPAC daughter plates containing the 200 uM intermediate concentration of library compounds (2.0% DMSO) from -20C storage, thawed them to ambient temperature, centrifuged them for 1-2 min at 50 g, and removed the plate seals. A work list was generated to direct the Multiprobe Janus liquid handling platform (PerkinElmer) to cherry pick 75 uL from the wells of the diluted daughter plates that were flagged active in the primary screen and to reformat these into a 384-well plate hit confirmation daughter plate. Five microliters of primary HCS active compounds was then transferred into triplicate wells of assay plates using a 384-well P30 dispensing head on the Evolution P3 (EP3) liquid handling platform (PerkinElmer). […] Daughter plates containing 2 uL of the serially diluted compounds in DMSO were prepared and replicated from the 384-well serial dilution master plates using the Bravo outfitted with a 384-well transfer head. Aluminum adhesive plate seals were applied and plates were stored at -20C. For testing in the bioassays, daughter plates were withdrawn from -20C storage, thawed to ambient temperature, centrifuged for 1-2 min at 50 g, and the plate seals were removed before the transfer of 38 uL of SFM into wells using the BioTek Microflo liquid handler (BioTek) to generate an intermediate stock concentration of library compounds ranging from 1.95 to 500 uM (5.0% DMSO). […]
With `CC12CC1(C)C(=O)N(c1cc(Cl)cc(Cl)c1)C2=O` (configuration not stated), the result was inactive.
On the same count and under the same terms, for `Cl/C=C\C[N+]12CN3CN(CN(C3)C1)C2` the value was “inactive”.
The term AC50 denotes the midpoint of the concentration-response curve, whichever way the signal moves. Regarding `C[C@H]1CCCC(=O)CCC/C=C/c2cc(O)cc(O)c2C(=O)O1`, the AC50 was 84.8 µM (active).
Consider `CC(=O)[O][Hg][c]1ccccc1`, for which the outcome was inactive.
Same read-out and setting: under `CC(C)CCCCCCOC(=O)c1ccccc1C(=O)OCCCCCCC(C)C` stands “inactive”.
On to `CCSC(C)CC1CC(=O)C(C(CC)=NOC/C=C/Cl)=C(O)C1` (configuration not stated), for which the result was inactive.
As for `COP(=S)(OC)Oc1cc(Cl)c(Cl)cc1Cl`, the outcome was inactive.
Same read-out and setting: under `CCC(=O)C(CC(C)N(C)C)(c1ccccc1)c1ccccc1` (configuration not stated) stands “inactive”.
Turning to `O=[N+]([O-])c1ccc(O)c([N+](=O)[O-])c1`, the outcome was inactive.
On to `C=CCc1ccc(OC)cc1`, for which the outcome was inactive.
With `Cc1ccc2ccccc2c1C`, the outcome was inactive.
As for `COP(=O)(OC)O/C(=C\Cl)c1cc(Cl)c(Cl)cc1Cl`, the AC50 was 50 µM (active).
In the case of `CN(CCCC(=O)c1cccnc1)N=O`, the outcome was inactive.
On the same count and under the same terms, for `Cc1ccccc1C(=O)Nc1cccc(OC(C)C)c1` the value was “inactive”.
For the compound `Clc1ccc(COC(Cn2ccnc2)c2ccc(Cl)cc2Cl)cc1` (configuration not stated), the AC50 is 74.4 µM (active).
With `c1cc[c]([Hg][c]2ccccc2)cc1`, the outcome was inactive.
Regarding `C[C@H]1O[C@@H](O[C@H]2[C@@H](O)C[C@H](O[C@H]3[C@@H](O)C[C@H](O[C@H]4CC[C@@]5(C)[C@H](CC[C@@H]6[C@@H]5CC[C@]5(C)[C@@H](C7=CC(=O)OC7)CC[C@]65O)C4)O[C@@H]3C)O[C@@H]2C)C[C@H](O)[C@@H]1O`, the outcome was inactive.
Take `O=C1C2(Cl)C3(Cl)C4(Cl)C(Cl)(Cl)C5(Cl)C3(Cl)C1(Cl)C5(Cl)C24Cl` (configuration not stated): the AC50 is 13.1 µM (active).
For `COP(=S)(OC)Oc1ccc(Sc2ccc(OP(=S)(OC)OC)cc2)cc1`, the outcome was inactive.
On the same count and under the same terms, for `CCOP(=S)(OCC)Oc1nc(Cl)c(Cl)cc1Cl` the value was “inactive”.
In the case of `CC(C)c1cccc(C(C)C)c1O`, the result was inactive.
On the same count and under the same terms, under `CC(C)(c1ccc(OCC2CO2)cc1)c1ccc(OCC2CO2)cc1` (configuration not stated) stands “inactive”.
